Source: PubChem BioAssay AID485272 (The Scripps Research Institute Molecular Screening Center, 2010)
Screen size: about 330,000 compounds; about 1,300 (0.39%) were called active. For the sample, actives were picked, then their nearest neighbours and some compounds at random. A number with no mark means an inactive call.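 How the source made its calls: active means percent inhibition above a cutoff equal to the mean of all tested compounds plus 3 SD (cut at about 15% in these data); inactive means the rest.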

biological target: Protein-arginine deiminase type-4 (Homo sapiens) (UniProt Q9UM07); assay: human PAD4 inhibitors, primary screen, biochemical, fluorescence polarization, 1536-well format (AID 485272); conditions: recombinant PAD4, RCA probe fluorescence polarization; at 6.36 µM; stronger effect = higher value;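 further: 0% = PAD4 with RCA probe and DMSO and 100% = probe without PAD4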
Sequence (Q9UM07 whole entry, looked up): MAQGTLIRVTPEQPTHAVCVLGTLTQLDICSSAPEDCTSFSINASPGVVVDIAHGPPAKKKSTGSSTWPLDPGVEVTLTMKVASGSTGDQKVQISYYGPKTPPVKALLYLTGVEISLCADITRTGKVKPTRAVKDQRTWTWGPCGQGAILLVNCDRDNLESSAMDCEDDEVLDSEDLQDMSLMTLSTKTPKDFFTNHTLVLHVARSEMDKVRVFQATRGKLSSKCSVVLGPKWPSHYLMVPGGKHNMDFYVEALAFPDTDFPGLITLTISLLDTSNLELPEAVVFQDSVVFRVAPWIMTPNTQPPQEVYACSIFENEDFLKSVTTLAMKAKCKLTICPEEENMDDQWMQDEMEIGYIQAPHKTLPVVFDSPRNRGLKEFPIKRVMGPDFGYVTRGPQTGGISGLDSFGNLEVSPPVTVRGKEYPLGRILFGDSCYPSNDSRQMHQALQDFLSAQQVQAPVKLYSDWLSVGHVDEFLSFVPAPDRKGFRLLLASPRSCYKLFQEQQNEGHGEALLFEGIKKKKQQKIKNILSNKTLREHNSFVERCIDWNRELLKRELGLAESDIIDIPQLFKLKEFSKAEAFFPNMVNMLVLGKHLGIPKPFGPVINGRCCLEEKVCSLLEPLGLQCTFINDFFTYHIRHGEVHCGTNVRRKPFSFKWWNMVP

In the case of `CCc1nnc(SCc2cccc(F)c2)nc1CC`, the inhibition is reported as 24.2% (active).
With `CC(=O)N(c1ccc2oc(=O)sc2c1)S(=O)(=O)c1ccc(C)cc1` the inhibition was 19.6% (active).
With `COc1cc(SC#N)ccc1N=Cc1c(C)[nH]n(-c2ccc(C)cc2)c1=O` the inhibition was 27.3% (active).
For `COc1ncnc2c1N=C1CC(C)(C)CC(N)=C1S2`, the inhibition was 16.7% (active).
In the case of `COc1ccc(C(=O)Nc2nc(-c3ccc(S(=O)(=O)N4CCOCC4)cc3)cs2)cc1`, the inhibition is reported as 17.5% (active).
With `COCCNC(=O)Nc1ccc2nc(-c3ccco3)c(-c3ccco3)nc2c1` the inhibition was 22% (active).
In the case of `Cc1nn(Cc2ccccc2)c(C)c1CNC(=O)c1ccc(F)c(S(=O)(=O)N2CCOCC2)c1`, the inhibition is reported as 27.9% (active).
With `CC(C)(C)NC(=O)NC(=O)COC(=O)CCC1CCCCC1` the inhibition was 41.1% (active).
`Cc1c(-c2nn(C)c(=O)c3ccccc23)oc2ccc(F)cc2c1=O` was tested, and the inhibition was 35.8% (active).
With `Nc1ccc2nc3c(=O)[nH]c(=S)[nH]c3nc2c1` the inhibition was 31.8% (active).
`COc1ccccc1C1C(C#N)=C(N)Oc2c1c(-c1ccccc1)nn2-c1ccccc1` (stereo not drawn) was tested, and the inhibition was 33.4% (active).
In the case of `COCCOC(=O)c1sc(=S)n(CCOC)c1N`, the inhibition is reported as 40.9% (active).
With `CCOc1[nH]n(-c2ccc(Cl)cc2)c(=O)c1C=Nc1ccc(O)cc1` the inhibition was 26.1% (active).

Point of comparison: `CCCCN(C)CCNC(=O)CSCc1ccc(C)cc1`, inhibition -2.21%. Against it:
- Nc1cc(N)nc(SCc2cccc(F)c2)n1 — lower, -6.07%
- Cc1cc(=O)[nH]c(SCc2cccc(F)c2)n1 — higher, 3.23%
- CC(C)Cc1nc(Nc2ccc(S(=O)(=O)N3CCCC3)cc2)c2nnn(Cc3ccccc3)c2n1 — lower, -3.06%
- CCCc1cc(=O)[nH]c(SCC(=O)Nc2ccc(S(=O)(=O)N3CCCC3)cc2)n1 — higher, 5.78%
- CC(=O)Oc1ccc(N(C(C)=O)S(=O)(=O)c2ccc3ccccc3c2)cc1Br — higher, -0.04%
- COC(=O)c1c(C)oc2ccc(N(C(=O)Oc3ccccc3)S(=O)(=O)c3ccccc3)cc12 — lower, -4.57%
- CCOC(=O)c1c(C)[nH]c(C2=NNC(=NC(C)COC)SC2)c1C (stereo not drawn) — lower, -4.38%
- O=C(NC(=S)Nc1cc(C(F)(F)F)ccc1N1CCOCC1)c1ccc(-c2cccc(Cl)c2)o1 — higher, -0.46%
- Cc1ccc(-n2[nH]c(C)c(/C=N/NC(=O)c3cccc([N+](=O)[O-])c3)c2=O)cc1C — higher, -0.65%
- COc1ccc(C(=O)Nc2ccc(C(=O)NCC3CCCO3)cc2)c(OC)c1OC (stereo not drawn) — higher, 2.07%
- COc1ccc(CCn2ccc(O)c(Cc3ccc(Cl)cc3Cl)c2=O)cc1OC — higher, 2.71%
- C#CCOCCOCCOCCNc1nc(N2CCN(C(=O)C([C@@H](C)O)n3cc([C@@H](N)CCCCN)nn3)CC2)nc(N2CCN(C(=O)[C@H](CCCCN)n3cc(CN)nn3)CC2)n1 (stereo partly drawn) — higher, 4.78%
- CC(=O)NS(=O)(=O)c1ccc(N/C(N)=N/c2nc(C)cc(C)n2)cc1 — higher, -0.78%
- CSc1ccc(/C=C2\NC(=O)NC2=O)cc1 — higher, -0.37%
- CCOC(=O)c1csc(NC(=O)c2ccc(S(=O)(=O)N3CCCC3)cc2)n1 — lower, -3.23%
- CNC(=O)c1ccsc1NC(=O)c1ccc(S(=O)(=O)N2CCOCC2)cc1 — lower, -4.29%
- CCOC(=O)c1ccc(NNC(C)=O)c([N+](=O)[O-])c1 — higher, -2.2%
- COC(=O)c1noc(C)c1-c1ccnn1C(=O)c1ccc(Cl)cc1 — lower, -7.73%
- Cc1ccc(N=C2NC(=O)c3cccc([N+](=O)[O-])c32)cc1 — higher, -1.46%
- O=C(NCc1ccccn1)c1ccc2nc(-c3ccco3)c(-c3ccco3)nc2c1 — higher, 7.09%
- COc1cccc(NC(=O)NCCN2CCCCC2)c1 — higher, -0.52%
- CCc1ccc(OC(C)C(=O)Nc2ccc(S(=O)(=O)Nc3cc(C)on3)cc2)cc1 (stereo not drawn) — higher, -0.06%
- CC(C)C(NC(=O)OCc1ccccc1)C(=O)OCC(=O)N1C(C)CCCC1C (stereo not drawn) — higher, 2.54%
- O=C(NCCSCc1ccccc1)c1ccc(Cl)c(S(=O)(=O)N2CCOCC2)c1 — higher, 1.45%
- O=C(c1ccc(F)c(S(=O)(=O)N2CCOCC2)c1)N(CCc1ccccc1)Cc1ccccc1 — lower, -3.27%
- CCOC(=O)c1cc(NC(=O)SCC(=O)O)c(C)nc1C — higher, 2.33%
- CC1=NN(C(C)C)C(=O)C1 — lower, -8.28%
- CC(C)(C)NC(=O)NC(=O)COC(=O)C1(C)CC1(Cl)Cl (stereo not drawn) — higher, -0.93%
- COc1ccccc1OCCC(=O)OCC(=O)NC(=O)NC(C)(C)C — higher, 6.96%
- COc1ccc(S(=O)(=O)N2CCCCCC2)cc1C(=O)OCC(=O)Nc1cc(C)on1 — lower, -6.43%
- COc1ccc(CCNS(=O)(=O)c2ccc(Cl)s2)cc1OC — lower, -2.69%
- Cc1ccc(F)cc1NC(=O)Cc1nn(C)c(=O)c2ccccc12 — lower, -6.33%
- O=C1c2oc3ccc(Br)cc3c(=O)c2C(c2cccc(F)c2)N1CCO (stereo not drawn) — lower, -4.97%
- COC(=O)c1cc2c(N)c(C(=O)c3ccc(Cl)cc3)sc2nc1C(OC)OC — higher, 0.06%
- O=c1c(F)cn(C2CCCO2)c(=O)n1Cc1ccccc1Cl (stereo not drawn) — lower, -4.61%
- O=C(CNC1CCCCC1)NCC1(c2ccccc2)CCCC1 — lower, -2.33%
- Cc1nn(-c2ccccc2)c2c1C(c1ccc(F)cc1)C(C#N)=C(N)O2 (stereo not drawn) — higher, -1.5%
- Cc1nn(Cc2ccccc2)c2c1C(c1ccccc1)C(C#N)=C(N)O2 (stereo not drawn) — higher, -0.16%
- O=C(O)CC(SCC(=O)Nc1ccc(Br)cc1)C(=O)O (stereo not drawn) — higher, 1.63%
- CCOC(=O)CN(C(=O)COc1nc(C)cc(C)c1C#N)c1ccc(Cl)cc1 — higher, 5.17%
- CCOc1ccc(N=C2NC(=O)S/C2=C\c2ccc(O)cc2)cc1 — higher, -1.95%
- CC(C)c1nc(CNC(=O)CC2C(=O)NCCN2Cc2ccoc2)cs1 (stereo not drawn) — higher, 5.06%
- OC1CSc2nc3ccccc3n2C1 (stereo not drawn) — higher, -1.87%
- Cc1ccc(-c2cc(C(=O)NCc3cn(C)nc3C)c3cc(Br)ccc3n2)cc1 — higher, 2.48%
